Drawing on PubChem BioAssay (Tox21), this text covers Potency and outcome for 15 compounds.

“And” between values parts separate entries of the source, which are not always exact repeats. Equal entries are not always repeated. Some compounds were tested as several samples or in several runs, with calls that do not always agree. The source made the active and inactive calls. Unless noted, calls follow the shape of the dose curve; as a rule, active = well fitted curve in the direction sought with a large enough effect in the repeat runs; inconclusive = weak or mixed curves; inactive = no such curve, though single readings can be large; an effect the other way counts as inactive or inconclusive.

A short description of assay [1]: qHTS assay to identify small molecule antagonists of the glucocorticoid receptor (GR) signaling pathway - cell viability counter screen (AID 720693). Also: nearly all actives have a fitted effect of over 55% in size. A general note: In qHTS, concentration-response curves come from the screen itself.
A short description of assay [2]: qHTS assay for identifying genotoxic compounds that show differential cytotoxicity against isogenic chicken DT40 cell lines with known DNA damage response pathways - Rev3 mutant cell line (AID 743014). Also: nearly all actives have a fitted effect of over 55% in size. Also: potency is read from the fitted curve at half-maximal effect.
Assay [3] is described as follows: qHTS assay to identify small molecule antagonists of the androgen receptor (AR) signaling pathway - cell viability counter screen (AID 743033; also: nearly all actives have a fitted effect of over 45% in size).
The nature of assay [4]: qHTS assay to identify small molecule antagonists of the androgen receptor (AR) signaling pathway using the MDA cell line - cell viability counter screen (AID 743041; also: nearly all actives have a fitted effect of over 45% in size). A digest of the protocol:
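Using the breast carcinoma line MDA-kb2 AR-luc, test chemicals were co-incubated with R1881 for 16 h; CellTiter-Fluor reagent, added at 15.5 h, provided a fluorescence measure of live cells.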

The test system of assay [5] is thyroid hormone receptor (rat, GH3 cells). Put plainly: qHTS assay to identify small molecule agonists of the thyroid receptor (TR) signaling pathway (AID 743066; calls by dose curve).
In assay [6] the target is Estrogen receptor (Homo sapiens) (UniProt P03372). Put plainly: qHTS assay to identify small molecule antagonists of the estrogen receptor alpha (ER-alpha) signaling pathway (AID 743069; active = well fitted curve in the direction sought with a large enough effect in the signal ratio in the repeat runs, not every such curve was filed as active; inconclusive = weak or mixed curves, or effect the other way; inactive = no such curve, though single readings can be large or run the other way; the % refers to the signal ratio). Summed up: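 Fluorescence intensity from a beta-lactamase FRET substrate served as the read-out. Cells: HEK293 with stably integrated ER-alpha-UAS-bla reporter. Agonist 17beta-estradiol was co-added with compounds; incubation 18 hr at 37C, substrate 2 hr at room temperature.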
Chain of Estrogen receptor (Homo sapiens) (P03372 whole entry, looked up): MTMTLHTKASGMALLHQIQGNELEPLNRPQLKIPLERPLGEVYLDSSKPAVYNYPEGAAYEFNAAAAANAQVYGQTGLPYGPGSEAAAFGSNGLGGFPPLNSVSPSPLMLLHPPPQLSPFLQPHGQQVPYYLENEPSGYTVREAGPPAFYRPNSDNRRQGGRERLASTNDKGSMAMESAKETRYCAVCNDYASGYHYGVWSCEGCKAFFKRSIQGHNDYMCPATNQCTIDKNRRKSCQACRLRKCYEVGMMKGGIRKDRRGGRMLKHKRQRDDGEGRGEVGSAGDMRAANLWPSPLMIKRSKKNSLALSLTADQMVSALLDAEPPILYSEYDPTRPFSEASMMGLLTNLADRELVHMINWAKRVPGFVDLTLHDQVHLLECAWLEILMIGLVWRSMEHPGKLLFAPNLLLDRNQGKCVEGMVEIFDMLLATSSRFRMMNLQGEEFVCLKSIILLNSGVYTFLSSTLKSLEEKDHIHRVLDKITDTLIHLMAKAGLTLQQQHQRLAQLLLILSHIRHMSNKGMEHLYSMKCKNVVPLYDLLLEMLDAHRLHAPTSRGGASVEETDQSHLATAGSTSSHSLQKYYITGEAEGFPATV

Assay [7] in a line: qHTS assay to identify small molecule antagonists of the estrogen receptor alpha (ER-alpha) signaling pathway - cell viability counter screen (AID 743074; calls by dose curve; also: nearly all actives have a fitted effect of over 45% in size).
In assay [8] the target is Estrogen receptor (Homo sapiens) (UniProt P03372). The assay is described as follows: qHTS assay to identify small molecule agonists of the estrogen receptor alpha (ER-alpha) signaling pathway (AID 743075; calls by dose curve; also: potency is read from the fitted curve at half-maximal effect).
Assay [9] has the same target. The assay is described as follows: qHTS assay to identify small molecule agonists of the estrogen receptor alpha (ER-alpha) signaling pathway using the BG1 cell line (AID 743079). Also: nearly all actives have a fitted effect of over 20% in size. Also: potency is read from the fitted curve at half-maximal effect. The conditions noted are these: BG1Luc4E2 cells, ERE-luciferase agonist, 22 h; activation: at 70.3 µM (top of the series).
Assay [10] can be described thus: qHTS assay to identify small molecule antagonists of the estrogen receptor alpha (ER-alpha) signaling pathway using the BG1 cell line - cell viability counter screen (AID 743081).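 Also: compound given together with 17beta-estradiol as the ER stimulus; nearly all actives have a fitted effect of over 45% in size.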
A further assay concerns the target Aromatase (Homo sapiens) (UniProt P11511). Put plainly: qHTS assay to identify aromatase inhibitors (AID 743083). Also: nearly all actives have a fitted effect of over 55% in size. Also: potency is read from the fitted curve at half-maximal effect.
Assay [11] in a line: qHTS assay to identify small molecule antagonists of the thyroid receptor (TR) signaling pathway - cell viability counter screen (AID 743064). Also: nearly all actives have a fitted effect of over 50% in size. Also: potency is read from the fitted curve at half-maximal effect. Summed up: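 Same-well viability check: GH3.TRE-Luc cells stimulated with 1 nM T3 alongside test compound for 23.5 h, followed by CellTiter-Fluor fluorescence.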
A short description of assay [12]: qHTS assay to identify small molecule antagonists of the thyroid receptor (TR) signaling pathway (AID 743065). Also: nearly all actives have a fitted effect of over 55% in size. Also: potency is read from the fitted curve at half-maximal effect. A digest of the protocol:
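Antagonism measured as loss of luciferase signal in GH3 cells stably carrying a TRE-luciferase reporter, co-treated with compound and T3 (1 nM final) for 23.5 h at 37 C. Viability was read in the same well by CellTiter-Fluor.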

The nature of assay [13]: qHTS assay for identifying genotoxic compounds that show differential cytotoxicity against isogenic chicken DT40 cell lines with known DNA damage response pathways - Rad54/Ku70 mutant cell line (AID 743015). Also: nearly all actives have a fitted effect of over 60% in size. Also: potency is read from the fitted curve at half-maximal effect.
The nature of assay [14]: qHTS assay for identifying genotoxic compounds that show differential cytotoxicity against isogenic chicken DT40 cell lines with known DNA damage response pathways - wild type cell line (AID 743012). Also: nearly all actives have a fitted effect of over 60% in size. Also: potency is read from the fitted curve at half-maximal effect. A digest of the protocol: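 Cytotoxicity in repair-proficient parental chicken DT40 cells serves as the comparator for Rad54/Ku70- and Rev3-deficient lines. Cells were exposed to compounds for 40 h at 37 C/5% CO2, and ATP-based luminescence (CellTiter-Glo) measured viability.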

Assay [15] can be described thus: qHTS assay to identify small molecule antagonists of the estrogen receptor alpha (ER-alpha) signaling pathway using the BG1 cell line (AID 743080; calls by dose curve;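 also: BG1 cells stimulated with 17beta-estradiol alongside compound; nearly all actives have a fitted effect of over 25% in size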; also: potency is read from the fitted curve at half-maximal effect). Summed up: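 Quantitative HTS on the Tox21 10K library: BG1 cells with endogenous ER-alpha and ERE-luciferase reporter, 17beta-estradiol stimulation, 21.5 h compound exposure, luminescence endpoint with parallel fluorescence cytotoxicity counter-read.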

The target of assay [16] is Androgen receptor (Homo sapiens) (UniProt P10275). The assay is described as follows: qHTS assay to identify small molecule agonists of the androgen receptor (AR) signaling pathway (AID 743036; active = well fitted activation curve with a large enough effect in the signal ratio in the repeat runs, with a control signal flat, not every such curve was filed as active; inconclusive = weak or mixed curves, or effect the other way; inactive = no such curve, though single readings can be large or run the other way; the % refers to the signal ratio). Summed up: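 Agonist activity was scored by beta-lactamase reporter fluorescence in stably transfected HEK293 cells exposed to compounds for 16 h at 37C and 5% CO2. Substrate loading took 2 h at room temperature.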
Chain of Androgen receptor (Homo sapiens) (P10275 whole entry, looked up): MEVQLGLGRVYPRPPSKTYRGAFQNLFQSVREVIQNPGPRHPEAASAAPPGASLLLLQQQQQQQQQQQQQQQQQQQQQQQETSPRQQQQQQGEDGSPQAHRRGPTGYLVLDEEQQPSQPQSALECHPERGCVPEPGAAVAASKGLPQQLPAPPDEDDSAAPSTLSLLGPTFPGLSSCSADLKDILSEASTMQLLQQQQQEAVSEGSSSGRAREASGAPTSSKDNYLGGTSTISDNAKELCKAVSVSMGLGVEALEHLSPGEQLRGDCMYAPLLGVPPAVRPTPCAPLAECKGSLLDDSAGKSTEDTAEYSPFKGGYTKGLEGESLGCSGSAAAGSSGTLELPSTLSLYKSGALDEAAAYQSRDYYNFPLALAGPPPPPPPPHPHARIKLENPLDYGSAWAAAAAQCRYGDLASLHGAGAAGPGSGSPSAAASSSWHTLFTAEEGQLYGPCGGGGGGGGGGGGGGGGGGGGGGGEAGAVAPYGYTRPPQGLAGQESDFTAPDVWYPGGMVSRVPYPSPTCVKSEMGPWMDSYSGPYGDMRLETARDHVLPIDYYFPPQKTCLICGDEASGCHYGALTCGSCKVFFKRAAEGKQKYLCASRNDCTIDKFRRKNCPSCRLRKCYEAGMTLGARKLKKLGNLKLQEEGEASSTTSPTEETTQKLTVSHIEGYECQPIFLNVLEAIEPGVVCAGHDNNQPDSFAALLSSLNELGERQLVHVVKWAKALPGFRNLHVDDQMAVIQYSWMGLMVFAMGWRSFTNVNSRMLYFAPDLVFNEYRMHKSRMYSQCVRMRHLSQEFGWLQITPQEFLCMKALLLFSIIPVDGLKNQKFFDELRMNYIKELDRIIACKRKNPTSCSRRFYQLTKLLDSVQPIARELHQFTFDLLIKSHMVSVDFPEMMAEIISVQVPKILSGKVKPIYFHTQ

For assay [17] the target is unchanged. Put plainly: qHTS assay to identify small molecule agonists of the androgen receptor (AR) signaling pathway using the MDA cell line (AID 743040; also: nearly all actives have a fitted effect of over 20% in size). Summed up:
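Stable MMTV-luciferase reporter in MDA-kb2 cells; note the promoter carries GR as well as AR response elements. 16 h compound treatment, 37C, 0% CO2; ONE-Glo luminescence endpoint.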

Assay [18] shares this target. The assay is described as follows: qHTS assay to identify small molecule antagonists of the androgen receptor (AR) signaling pathway using the MDA cell line (AID 743042; also: nearly all actives have a fitted effect of over 55% in size). A digest of the protocol:
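Antagonist mode: compounds plus R1881 agonist added to MDA-kb2 AR-luc cells, incubated 16 h at 37C. Luciferase reporter luminescence quantified, with multiplexed CellTiter-Fluor readout for cell viability.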

Assay [19] shares this target. The assay is described as follows: qHTS assay to identify small molecule antagonists of the androgen receptor (AR) signaling pathway (AID 743035; active = well fitted inhibition curve with a large enough effect in the signal ratio in the repeat runs, not every such curve was filed as active; inconclusive = weak or mixed curves, or effect the other way; inactive = no such curve, though single readings can be large or run the other way; the % refers to the signal ratio). A digest of the protocol:
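Steps: seed AR-UAS-bla GripTite HEK293 cells, incubate 4 h at 37C; pin in test compound, then add agonist R1881; incubate 16 h at 37C; add LiveBLAzer B/G FRET substrate, 2 h at room temperature; read fluorescence.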

Chain of Aromatase (Homo sapiens) (P11511 whole entry, looked up): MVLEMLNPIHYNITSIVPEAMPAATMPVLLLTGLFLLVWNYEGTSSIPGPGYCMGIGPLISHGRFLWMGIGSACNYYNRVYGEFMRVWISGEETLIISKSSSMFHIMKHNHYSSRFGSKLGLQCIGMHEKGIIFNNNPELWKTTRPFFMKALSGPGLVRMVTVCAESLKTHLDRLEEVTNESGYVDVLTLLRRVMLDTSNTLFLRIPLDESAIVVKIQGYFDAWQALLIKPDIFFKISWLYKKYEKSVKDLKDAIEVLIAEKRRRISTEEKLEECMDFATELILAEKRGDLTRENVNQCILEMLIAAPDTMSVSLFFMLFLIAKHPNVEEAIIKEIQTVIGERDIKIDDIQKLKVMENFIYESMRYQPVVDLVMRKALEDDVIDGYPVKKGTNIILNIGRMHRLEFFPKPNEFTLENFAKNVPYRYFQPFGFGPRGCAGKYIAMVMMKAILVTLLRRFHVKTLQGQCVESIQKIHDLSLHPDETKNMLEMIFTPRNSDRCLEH

Regarding `COC(=O)C(C)N(C(=O)c1ccco1)c1c(C)cccc1C` (centres undefined), the Potency result in assay [1], in [3], in assay [4], in [5], in assay [6] and in assay [7] was “inactive” throughout. Besides, the Potency result (in assay [8]; in [9]; in [10]; in the assay with Aromatase (Homo sapiens)) was “inactive” throughout. In addition, in assay [2], the Potency was 54.4 µM (active).

Consider `CN(C)CCc1c[nH]c2ccccc12`, for which the Potency entry in assay [1], in assay [2], in assay [3], in [4], in [11] and in assay [12] was “inactive” throughout. In addition, the Potency entry in [5], in [7] and in [10] was “inactive” each time.

Consider `CC(=O)C(Cl)C(=O)N(C)C` (centres undefined), for which the Potency entry in [1], in assay [3], in [4], in assay [5], in [7] and in assay [8] was “inactive” throughout. The Potency result (in [9]; in [10]; with Aromatase (Homo sapiens)) was “inactive” in each case. The Potency is 24.3 µM (active) in assay [2] and 61.1 µM (active) in [13].

As to `COP(=S)(NC(C)C)Oc1ccc(C)cc1[N+](=O)[O-]` (centres undefined), the Potency result in [1], in assay [3], in [12], in assay [5], in [7] and in [10] was “inactive” throughout. Besides, the Potency in [14] is 54.5 µM (active); in assay [13], 61.1 µM (active); in assay [8] it was 5.49 µM [inconclusive] (active); in assay [9], 1.93 µM (active); in assay [15] it was 38.6 µM (active).

Regarding `CCNS(=O)(=O)C(F)(F)C(F)(F)C(F)(F)C(F)(F)C(F)(F)C(F)(F)C(F)(F)C(F)(F)F`, the Potency entry in assay [1], in assay [3], in assay [4], in assay [18], in [11] and in assay [5] was “inactive” throughout. The Potency result (in [7]; in [10]; with Aromatase (Homo sapiens)) was “inactive” throughout. The call in assay [16] and in assay [17] was inactive.

With `ClC1(Cl)C2(Cl)C3(Cl)C4(Cl)C(Cl)(Cl)C5(Cl)C3(Cl)C1(Cl)C5(Cl)C24Cl` (centres undefined), the Potency entry in assay [1], in assay [14], in assay [13], in assay [3], in assay [4] and in assay [18] was “inactive” throughout. The Potency entry in assay [11], in assay [12], in [5], in assay [6], in assay [7] and in assay [8] was “inactive” in each case. For the same compound, the Potency result (in assay [9]; in [15]; in [10]; with Aromatase (Homo sapiens)) was “inactive” in each case. Besides, the compound was classed as inactive in [17].

For `COP(=O)(OC)Oc1ccc([N+](=O)[O-])cc1`, the Potency result in assay [1], in assay [3], in assay [11], in assay [12], in [5] and in assay [8] was “inactive” throughout. Besides, the Potency entry in [9] and in [10] was “inactive” in each case. For the same compound, the values for the Potency (in assay [2]; with Aromatase (Homo sapiens)) were 61.1 µM (active) and 34.4 µM (active), respectively.

For `N#Cc1ccc(N(CC(N)=O)CC(F)(F)F)cc1C(F)(F)F`, the Potency result in assay [1], in assay [2], in assay [3], in [4], in [12] and in [5] was “inactive” each time. Also, the Potency result in assay [6], in assay [7], in [8], in assay [9], in [15] and in [10] was “inactive” each time. The Potency entry with Aromatase (Homo sapiens) was “inactive”.

On to `Oc1cccc(Cl)c1Cl`, for which the Potency entry in [1], in [14], in assay [13], in assay [3], in [4] and in [12] was “inactive” throughout. Also, the Potency entry (in [5]; in assay [7]; in assay [8]; in [9]; in assay [10]; with Aromatase (Homo sapiens)) was “inactive” in each case.

For `CC(C)C(Br)C(=O)NC(N)=O` (centres undefined), the Potency entry in assay [1], in assay [2], in [13], in assay [3], in assay [4] and in assay [11] was “inactive” each time. The Potency entry in assay [12], in assay [5], in [8], in assay [9], in [15] and in [10] was “inactive” throughout. In addition, the Potency result with Aromatase (Homo sapiens) is “inactive”.

Regarding `O=NN(CCO)CCO`, the Potency entry in [14], in assay [2], in assay [13], in [3], in assay [19] and in [4] was “inactive” each time. The Potency result in assay [18], in assay [11], in assay [12], in assay [5], in [6] and in [7] was “inactive” in each case. For the same compound, the Potency result (in assay [8]; in assay [9]; in assay [10]; with Aromatase (Homo sapiens)) was “inactive” each time. In addition, the compound was called inactive in assay [16] and in [17].

As for `ClC1=C(Cl)[C@]2(Cl)[C@H]3[C@H]([C@@H]4C=C[C@H]3C4)[C@@]1(Cl)C2(Cl)Cl`, the Potency entry in assay [14], in [2], in assay [13], in [3], in assay [4] and in [6] was “inactive” in each case. Besides, the Potency result (in assay [7]; in [8]; in assay [9]; in assay [15]; in assay [10]; with Aromatase (Homo sapiens)) was “inactive” in each case. The Potency in [11] was 68.5 µM (active) and 61.1 µM (active); in assay [12] it was 54.5 µM (active).

Turning to `C[C@H]1[C@H](c2ccc(Cl)cc2)SC(=O)N1C(=O)NC1CCCCC1`, the Potency result in assay [1], in assay [3], in [4], in assay [7], in assay [8] and in [10] was “inactive” each time. Also, the call in assay [16] and in [17] was inactive. The Potency in assay [12] and in assay [15] was 61.1 µM (active) throughout.

For `CCC(C)Br` (centres undefined), the Potency result in assay [14], in [2], in [13], in [3], in assay [4] and in assay [11] was “inactive” each time. Besides, the Potency result (in assay [12]; in assay [5]; in assay [7]; in [10]; with Aromatase (Homo sapiens)) was “inactive” in each case.

Turning to `Clc1ccc(C(c2ccc(Cl)cc2)C(Cl)Cl)cc1`, the Potency in [14] was 39.2 µM (active) and 19.3 µM (active); in [2], 17.5 µM (active) and 3.86 µM (active); in [13], 27.8 µM (active) and 10.9 µM (active); in assay [12], 24.7 µM (active) and 43.3 µM (active); with Aromatase (Homo sapiens), 62.1 µM (active) and inactive. Further, the Potency result in [3], in assay [4], in [5], in [6], in assay [7] and in assay [8] was “inactive” each time. In addition, the Potency entry in assay [15] and in assay [10] was “inactive” in each case.
